Compounds with a hit are over-represented: about 5.4% of the library has one in this group of screens.
Marburg entry inh: Marburg virus entry inhibition; Marburg virus pseudotyped entry inhibition, cell reporter; Potency, µM (top dose mostly 37.8 µM), for the others: top-dose activity change, negative = inhibition, usual class: inhibitors; 1.8% of 300,000 active; AID 540276; calls by dose curve; tested in HEK293 cells
Vaccinia mCherry: inhibitors of vaccinia virus infection (mCherry reporter signal); Vaccinia virus mCherry reporter infection, fluorescence; Potency, µM (top dose mostly 36.5 µM), for inactives: at the top dose activity change, negative = inhibition, hits mostly inhibitors; 0.63% of 310,000 active; calls by dose curve; tested in A549 cells; further: nearly all actives have a fitted effect of over 35% in size
LASV entry inh: blocks Lassa virus binding to or entry into cells; Lassa virus pseudotype entry inhibition, cell reporter; Potency, µM (series often up to 37.9 µM), without a hit: at the top dose activity change, negative = inhibition, hits mostly inhibitors; 1.2% of 300,000 active; AID 540256; calls by dose curve; tested in HEK293 cells; further: nearly all actives have a fitted effect of over 50% in size
Sm TGR block: blocks Schistosoma mansoni thioredoxin glutathione reductase | purified TGR, DTNB reduction, TNB absorbance 405 nm | Potency, µM (highest dose often 114 µM), without a hit: at the top dose activity change, negative = inhibition, most hits filed as inhibitors | 3% of 360,000 active | AID 485364; active means well fitted inhibition curve with a large enough effect; inconclusive means small, poorly fitted or top-dose-only effect; inactive means no such curve, though single readings can be large or run the other way; further: nearly all actives have a fitted effect of over 60% in size
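First, TGR (20 nM dispensed) and NADPH were mixed with compound. Second, a 15 min room-temperature incubation followed. Third, further NADPH and then DTNB were added to start the reaction. Finally, TNB absorbance was monitored kinetically.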
FMDV antiviral: antivirals against foot and mouth disease virus; 1.2% of 410,000 active; FMDV antiviral cell-based qHTS; Potency, µM (doses to about 57.9 µM), for the others: at the highest dose activity change, negative = inhibition, hits mostly inhibitors; calls by dose curve; tested in HEK293T cells; further: read-out not given here; nearly all actives have a fitted effect of over 45% in size
VACV Venus inh: inhibitors of vaccinia virus (Venus reporter); Vaccinia virus Venus reporter expression, fluorescence; Potency, µM (top dose mostly 36.5 µM), inactives show at the highest dose activity change, negative = inhibition, hits mostly inhibitors; 0.46% of 330,000 active; AID 720580; calls by dose curve; tested in A549 cells; further: nearly all actives have a fitted effect of over 30% in size
* = called active by the depositor; i = inactive; ? = inconclusive; nt = not tested or not shown; [ ] = another dose, or the depositor's remark. On the % scale 0 is the no-effect control and ±100 the full control effect; potency means the concentration at half of the fitted maximal effect.

SMILES	Marburg entry inh	Vaccinia mCherry	LASV entry inh	Sm TGR block	FMDV antiviral	VACV Venus inh
CN1C(=O)C(O)(CC(=O)/C=C/c2ccco2)c2cc(Br)ccc21 (stereo unspecified)	?	nt	?	18µM*	-4%	nt
C=C(C)CNC(=S)N/N=C(\C)c1cccc(NC(C)=O)c1	?	-21%	nt	-21%	-28%	-17%
CC(=O)n1c(-c2ccccc2)c(CO)c2ccccc21	nt	3%	nt	-1%	-27%	-5%
Cc1nnc(SCC2=C(C(=O)O)N3C(=O)C(NC(=O)c4cccc(F)c4F)C3SC2)s1 (stereo unspecified)	-2%	nt	nt	10µM*	-11%	nt
Cc1ccc(S(=O)(=O)c2cn(C)c3cc(N4CCCC(C)C4)c(F)cc3c2=O)c(C)c1 (stereo unspecified)	nt	-16%	-22%[46.1 µM]	-11%	-15%	-17%
COc1ccc(OC)c(-c2cc(C3CCN(c4cc(Cl)nc(N)n4)CC3)[nH]n2)c1	?	13µM*	?	9%	18µM*	?
CO[C@H]1C=CO[C@@]2(C)Oc3c(C)c(O)c4c(O)c(c5c(nc6cc(C)ccn65)c4c3C2=O)NC(=O)/C(C)=C\C=C[C@H](C)[C@H](O)[C@@H](C)[C@@H](O)[C@@H](C)[C@H](OC(C)=O)[C@@H]1C	nt	-5%	nt	nt	-18%	-27%
CC(C)N1CCC(N2CCN(Cc3ccc(-c4ccc(Cl)cc4)o3)CC2CCO)CC1 (stereo unspecified)	3.2µM*	-25%	?	13µM*	-15%	?
CCOc1ccc(N2C(=O)CC(Sc3nc(C)cc(C)n3)C2=O)cc1 (stereo unspecified)	4%	-11%	11%	-7%	nt	-14%
CCc1ccc(OCC(=O)N/N=C/c2cc([N+](=O)[O-])ccc2N2CCCCCC2)cc1	13%	-7%	?	-1%	-10%	-11%
CN(CCC1CCOCC1)C(=O)CC1C(=O)NCCN1Cc1c(F)cccc1Cl (stereo unspecified)	-12%	-10%	-10%	45µM*	-2%	-9%
COc1cccc2cc(-c3nc4ccc(C)cc4[nH]3)c(=O)oc12	nt	-9%	20%[46.1 µM]	14%	45%	-1%
Cc1ccccc1NC(=O)CSc1nc(-c2ccco2)nc2cc(=O)[nH]n12	nt	-16%	2%[46.1 µM]	40µM*	-10%	-10%
O=C(NCc1cccnc1)/C(=C\c1ccc(-c2cccc(Cl)c2)o1)S(=O)(=O)c1ccccc1	?	11µM*	?	18µM*	18µM*	10µM*
COc1ccc(-n2c(O)c(/C(C)=N/N3CCCCCC3)c(=O)[nH]c2=O)cc1	?	-16%	2.2µM*	-9%	13%	-4%
O=C1/C(=C/C=C/c2ccco2)SC(=S)N1c1ccc(O)cc1	nt	?	nt	4.5µM*	7%	5%
COc1ccccc1CCNC(=O)Cn1ccc2cc(S(=O)(=O)N3CCCCC3)ccc21	nt	-9%	-24%[46.1 µM]	0%	1%	-5%
COc1cc(C=NNc2ncnc3c2cnn3-c2ccccc2)ccc1O	nt	nt	16µM*	nt	nt	nt
CCOc1ccccc1CNC(=O)c1cc2oc3ccccc3c2n1CC	3.3µM*	-19%	5.2µM*	9%	-14%	11%
O=C(OCn1ncc(Cl)c(Cl)c1=O)c1ccccc1Cl	4.6µM*	nt	6.5µM*	7.1µM*	10µM*	nt
Cc1oc(-c2ccccc2Cl)nc1CS(=O)(=O)CC(=O)NC1CCCC1	nt	-20%	nt	45µM*	-10%	?
CN(C)c1ccc(NC(=O)Cn2cc(S(=O)(=O)Cc3ccccc3Cl)c3ccccc32)cc1	nt	-28%	?	-11%	13%	-27%
CC(C)CCn1c(SCc2cccc(F)c2)nc2ccsc2c1=O	nt	1%	?	4%	-5%	-8%
COc1ccc(C(CCNCc2ccccc2)c2ccc(F)cc2)cc1 (stereo unspecified)	?	?	?	-1%	28%	?
Cc1ccc(-n2c(C)c([N+](=O)[O-])c3ccc(O)cc32)cc1	nt	nt	nt	8.9µM*	nt	nt
SMILES	Marburg entry inh	Vaccinia mCherry	LASV entry inh	Sm TGR block	FMDV antiviral	VACV Venus inh
Cc1cc(O)ccc1NC(=S)NC(=O)c1cncc(Br)c1	nt	nt	nt	3%	33%	nt
Cc1cc(C)n(-c2nc(NC(C)C)nc(NC(C)(C)C)n2)n1	nt	-11%	nt	nt	nt	-18%
COc1ccc2ccccc2c1C1CC(=O)N2CN(C)CSC2=C1C#N (stereo unspecified)	-26%	nt	-2%	10µM*	-5%	nt
COc1ccc(-c2nc(CS(=O)CC(=O)NC3CCCCC3)c(C)o2)cc1OC (stereo unspecified)	-15%[46.1 µM]	i	-9%[46.1 µM]	35µM*	5%	-4%
COCCCN=Cc1c(C)[nH]n(-c2ccc(Br)c(C)c2)c1=O	?	-2%	11µM*	-14%	-51%	-13%
COc1ccc2c(c1)[C@@H](NC(=O)C(F)(F)F)C1CCCCC21c1ccccc1 (stereo partly specified)	-4%[14.2 µM]	nt	nt	nt	nt	nt
CCN1CCN(c2cc(C)c3cc(NC(=S)NCCN(C)C)ccc3n2)CC1	?	-28%	?	-10%	9%	-30%
COC(=O)[C@H]1[C@H]2C[C@@H]3c4[nH]c5cc(OC)ccc5c4CCN3C[C@H]2C[C@@H](OC(=O)c2cc(OC)c(OC)c(OC)c2)[C@@H]1OC	10µM*	i	7.3µM*	-21%	-17%	-21%
O=C1C(Cl)=C(Nc2ccccc2O)C(=O)N1c1ccccc1	8%	nt	1%	22µM*	0%	nt
Cc1cc(C)n(-c2nc(NCCN(C)C)c3c4c(sc3n2)COC(C)(C)C4)n1	7.1µM*	-2%	13µM*	-2%	-8%	-24%
O=C(Nc1ccc(Br)cc1)N1CCC(CN2CCCC2)CC1	nt	-5%	12%[46.1 µM]	-27%	7%	-11%
COc1ccc(C(=O)NCC2Cc3cc(C)cc(-c4nc5ccccc5s4)c3O2)c(OC)c1OC (stereo unspecified)	nt	i	nt	nt	-26%	-10%
COc1ccc(/C=c2\[nH]c(=O)/c(=C/c3ccc(OC)cc3)[nH]c2=O)cc1	nt	i	nt	nt	nt	-2%
COC(=O)c1sc(NC(=O)COc2ccccc2C)nc1C	4%[46.1 µM]	i	-2%	7%	66%	-1%
Cc1ccc(CNC(=O)c2nc(-c3ccc(Cl)cc3)n3c2CCCCC3)cc1	nt	-25%	?	0%	-22%	-13%
COc1ccccc1-n1c(O)c(/C=N/NC(=S)Nc2ccccc2)c(=O)[nH]c1=S	nt	nt	nt	11µM*	24%	nt
O=C(CSc1n[nH]c(-c2ccccc2Cl)n1)N1CCN(c2ccc(F)cc2)CC1	nt	i	24%[46.1 µM]	-3%	0%	-14%
CCOC(=O)c1c(NC(=O)C(C)Sc2cn(CCNC(=O)c3c(F)cccc3F)c3ccccc23)sc2c1CCC2 (stereo unspecified)	7.9µM*	-6%	-17%[46.1 µM]	-9%	-13%	-8%
Cc1ccc(CNC(=O)CSc2c3c(nc4cc(Cl)ccc24)CCCC3)o1	?	nt	21µM*	8.9µM*	28µM*	nt
COc1ccc(CCNc2oc(-c3ccccc3OC)nc2C#N)cc1	-1%	nt	-12%	14µM*	-12%	-23%
O=C(CN1C(=O)c2ccccc2C1=O)NC1CCS(=O)(=O)C1 (stereo unspecified)	nt	i	nt	nt	9%	-6%

Screens (PubChem BioAssay)
